CYP2C19 activ: cytochrome P450 2C19 (human) activation | activation factor at 5 µM | AID 1025 | 96,000 tested, under 10 active | recombinant CYP2C19, luciferin-H EGE luminescence; stronger effect = higher value; 0 = fully inhibited enzyme, 1 = untreated enzyme | P33261;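 active means activation factor of at least 2 at 5 µM in the primary screen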
CYP2C19 inhib: inhibitors of human CYP2C19. P33261. CYP2C19 Supersomes, luciferin-H EGE luminescence, 30 min. inhibition, % at 5 µM. hit rate 21% among 96,000;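 active means CYP2C19 inhibition above a set limit at 5 µM in the primary screen, cut at about 50% in these data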
CYP2C9 inhib: inhibitors of human CYP2C9; CYP2C9 Supersomes, luciferin-H conversion, luminescence; inhibition, % at 5 µM; hit rate 20% among 96,000; AID 777;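 active means blocking of liver enzyme CYP2C9 beyond about 50% at 5 µM, limit read from the data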
Mac1 fbg inh: CD11b/CD18-fibrinogen binding inhibition. P05107+P11215. inhibition, % at 10 µM. hit rate 0.54% among 93,000. K562 CD11b/CD18 adhesion to fibrinogen, ATPlite luminescence; Mn2+ added to activate the integrin;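 active means primary inhibition of 50% or more at 10 µM, then 40% or more on retest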
Target sequence (P05107 whole entry, looked up, other chains not shown): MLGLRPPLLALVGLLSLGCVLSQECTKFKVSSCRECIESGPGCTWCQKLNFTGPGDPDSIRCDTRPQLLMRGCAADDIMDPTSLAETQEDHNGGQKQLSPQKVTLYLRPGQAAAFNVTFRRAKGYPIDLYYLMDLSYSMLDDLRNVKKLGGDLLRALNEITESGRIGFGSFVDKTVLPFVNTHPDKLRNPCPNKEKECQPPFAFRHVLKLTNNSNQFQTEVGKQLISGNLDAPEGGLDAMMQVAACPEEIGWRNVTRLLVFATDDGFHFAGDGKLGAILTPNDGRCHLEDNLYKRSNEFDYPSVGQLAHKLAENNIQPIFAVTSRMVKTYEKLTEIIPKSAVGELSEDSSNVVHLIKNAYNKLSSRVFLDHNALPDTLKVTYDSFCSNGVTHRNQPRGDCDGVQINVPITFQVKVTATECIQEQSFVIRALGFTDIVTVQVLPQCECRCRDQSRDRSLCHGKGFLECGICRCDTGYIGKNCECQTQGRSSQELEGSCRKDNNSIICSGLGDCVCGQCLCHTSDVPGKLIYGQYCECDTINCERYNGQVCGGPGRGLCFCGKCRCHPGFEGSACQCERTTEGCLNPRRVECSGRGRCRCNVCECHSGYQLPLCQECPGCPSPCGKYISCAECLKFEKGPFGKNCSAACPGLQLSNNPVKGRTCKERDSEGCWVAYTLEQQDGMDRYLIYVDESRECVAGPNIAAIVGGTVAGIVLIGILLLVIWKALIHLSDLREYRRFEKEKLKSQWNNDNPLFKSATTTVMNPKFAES
CD11b adhes enh: increases human CD11b/CD18 adhesion to fibrinogen; P05107+P11215; K562 CD11b/CD18 adhesion to fibrinogen, ATPlite luminescence; activation, % at 10 µM; hit rate 0.07% among 93,000;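 active means 10 µM primary screen giving 50% or more activity, confirmed by 40% or more on retest at that dose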
CYP2C9 activ: CYP2C9 (human) activation; P11712; recombinant CYP2C9, luciferin-H conversion, luminescence; stronger effect = higher value; factor 1 = untreated enzyme, 0 = blocked; activation factor at 5 µM; hit rate 1.4% among 96,000;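 active means activation factor of 2 or more for CYP2C9 at a 5 µM dose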
Hits are given with their value; – = inactive; · = no result shown. Most compounds without a hit are left out; they make up all but 28% or so of the library.

SMILES	CYP2C19 activ	CYP2C19 inhib	CYP2C9 inhib	Mac1 fbg inh	CD11b adhes enh	CYP2C9 activ
O=C(CSc1nc2ccccc2c(=O)[nH]1)Nc1ccc(S(=O)(=O)N2CCCC2)cc1	–	–	96	–	–	–
COc1cccc(CNC(=O)C(CCSC)NS(=O)(=O)c2ccc3c(c2)oc(=O)n3C)c1 (stereo not given)	–	–	–	–	–	–
COc1ccc(OC)c(Nc2nc(-c3sc(C)nc3C)cs2)c1	–	85.3	80.2	–	–	–
CCOc1ncccc1C(=O)OCC(=O)Nc1c(C)cc(C)cc1C	–	60	–	–	–	–
O=C(CCN1CCc2ccccc21)c1ccc2c(c1)OCCO2	–	84	–	–	–	–
O=C(Cn1cnc2ccccc2c1=O)N1CCN(Cc2ccc3c(c2)OCO3)CC1	–	–	–	–	–	–
O=C(Oc1ccc2c(c1)OCO2)c1ccc(Br)c(S(=O)(=O)N2CCOCC2)c1	–	–	–	–	–	–
COC(=O)c1ccccc1NC(=O)COC(=O)c1ccc(C)c(NC(=O)c2ccco2)c1	–	57	75	–	–	–
CCN(CC)c1ccc(C2C(C(=O)OC(C)C)C(=O)CC(C)(O)C2C(=O)OC(C)C)cc1 (stereo not given)	–	–	–	–	–	–
CC1CC(C)CN(C(=O)CSCC(=O)Nc2nc(-c3cccs3)cs2)C1 (stereo not given)	–	–	84.2	–	–	–
CC(=O)c1ccc(N2C(=O)NC3(CCCCC3)C2=O)cc1	–	–	–	–	–	–
Cc1nc(CS(=O)(=O)c2ccccc2)cc(Sc2ccc(Cl)cc2)n1	–	–	–	–	–	–
Cc1ccc2[nH]c3c(c2c1)CN(C(=O)CN1CCN(c2ccccn2)CC1)CC3	–	–	–	–	–	–
Cc1cccc(C)c1OCC(=O)NNC(=O)Nc1ccc(Cl)cc1	–	–	–	–	–	–
O=C(Cn1c(=O)oc2cc(S(=O)(=O)N3CCCC3)ccc21)NCc1ccccn1	–	–	–	–	–	–
CCOC(=O)/C(=C\Nc1ccc(OC(F)(F)F)cc1)Sc1ncc(C(F)(F)F)cc1Cl	–	–	–	–	–	–
Cn1cnnc1SCC(=O)c1ccc2c(c1)CCCC2	–	–	–	–	–	–
CCOc1cc(C#N)c(NC(=O)c2cccnc2)cc1OCC	–	–	–	·	·	–
O=C(CSc1nncc2ccccc12)N1CCOCC1	–	–	–	–	–	–
O=C(CSc1ncccn1)Nc1ccc(S(=O)(=O)N2CCCCC2)cc1	–	–	–	·	·	–
CCCN1CCN(CCCNC(=O)Cn2nc(-c3ccccc3)ccc2=O)CC1	–	–	–	–	–	–
O=C(NCCC1=CCCCC1)c1cnsn1	–	64.7	–	–	–	–
COc1ccc(OC)c(-c2cc(C(=O)N3CCN(c4ccccc4)CC3)no2)c1	–	76	–	–	–	–
O=C(CSc1nnc(-c2cccnc2)o1)c1cc2ccccc2oc1=O	–	–	70	–	–	–
COc1ccc(OC)c2sc(NC(=O)c3ccc(S(=O)(=O)N4CCOCC4)cc3)nc12	–	–	–	–	–	–
SMILES	CYP2C19 activ	CYP2C19 inhib	CYP2C9 inhib	Mac1 fbg inh	CD11b adhes enh	CYP2C9 activ
O=C(NCc1ccc2c(c1)OCO2)C1CCN(S(=O)(=O)c2ccc(Br)s2)CC1	–	64.6	–	–	–	–
O=C1Nc2ccccc2C1(O)Cc1ccncc1 (stereo not given)	–	–	–	–	–	–
COc1ccc(Cn2cnc3c([N+](=O)[O-])c(C)c(C)cc32)cc1	–	53	59	·	·	–
C=CCn1c(SCC(=O)/C(C#N)=C(\C)N)nnc1C1CCCCC1	–	78	–	–	–	–
Cc1cnn(-c2ccc3nnc(-c4ccc(Br)cc4)n3n2)c1	–	–	–	–	–	–
Cc1ccc(N(CCCCN2C(=O)c3ccccc3C2=O)C(=O)c2cccs2)cc1	–	61	66	–	–	–
CC(=O)c1cc(C#N)c(SCC(=O)OC(C)C)nc1C	–	–	–	–	–	–
Cc1cc2cc3c(cc2nc1SCC(=O)N1CCN(C(=O)c2ccco2)CC1)OCO3	–	–	80	–	–	–
CCn1c2ccccc2c2cc(C3C(C#N)=C(N)Oc4n[nH]c(COC)c43)ccc21 (stereo not given)	–	–	58.7	–	–	–
COc1cccc2cc(NC(=O)C3CCCCC3)c(=O)oc12	–	–	–	–	–	2.4
O=C(Cc1cccs1)N1CCN(S(=O)(=O)c2ccccc2)CC1	·	·	·	–	–	·
Oc1ccccc1/C=N/n1cnnc1	–	–	–	–	–	–
COc1ccc(OC)c2[nH]c(=O)c(CCNC(=O)c3ccc(S(=O)(=O)N4CCCC4)cc3)cc12	–	–	62.0	·	·	–
O=C(Nc1ccnc(-c2cccnc2)n1)c1ccc(Cl)c(Cl)c1	–	–	–	–	–	–
CCc1ccc2[nH]c(=O)c(CN(Cc3ccccc3OC)Cc3nnnn3Cc3ccco3)cc2c1	–	58	96	·	·	–
O=c1c2[nH]c3ccc(Cl)cc3c2ncn1CCN1CCCCC1	–	74	59	–	–	–
N#Cc1c(NC(=O)CCn2cnc3ccccc3c2=O)oc(-c2ccccc2)c1-c1ccccc1	–	81	96	–	–	–
Cc1ccc(S(=O)(=O)N2c3cc(C)ccc3OCC2C(C)(C)C)cc1 (stereo not given)	–	–	50	–	–	–
N#CC1=C(N)N(c2ccccc2)C(c2ccco2)C1(C#N)C#N (stereo not given)	–	–	54	–	–	–
COc1ccc(C(=O)CC2OC(=O)c3c2ccc(OC)c3OC)cc1 (stereo not given)	–	80	–	–	–	–
COC(=O)CSc1nc2sc3c(c2c(=O)n1-c1ccccc1)CCN(C)C3	–	–	–	–	–	–
COc1ccc(Cl)cc1NC(=O)Nc1ccc(Br)cn1	–	–	–	–	–	–
COc1ccc(S(=O)(=O)NCc2csc(C)n2)cc1	–	–	–	–	–	–
O=C(CN(Cc1ccco1)C(=O)CNS(=O)(=O)c1ccccc1)NC1CCCCC1	–	–	–	–	–	–
Cc1nn(Cc2ccc(Cl)c(Cl)c2)c(C)c1NC(=O)c1cn(-c2ccccc2)nc1-c1ccccc1	–	–	90	–	–	–
O=C(NCC1CCCO1)c1nn2cccnc2c1Cl (stereo not given)	–	–	–	–	–	–
C=CCn1cnc2c(NCc3ccccc3)ncnc21	–	69.8	–	–	–	–
Cn1c(C(=O)NCCCN2CCN(c3ccccc3F)CC2)cc2c(=O)n(C)c3ccccc3c21	–	66	50	–	–	–
O=C(c1ccc(F)cc1)C1CCN(C(=O)NCc2ccccc2)CC1	–	–	–	–	–	–
CCOC(=O)C1CCCN(c2c(NCCN3CCCCC3C)c(=O)c2=O)C1 (stereo not given)	–	–	–	–	–	–
